Reference: the supplement of paper PMC11732987, “Enantioselective OTUD7B fragment discovery through chemoproteomics screening and high-throughput optimisation” (Communications Chemistry, 2025)
A number with no mark means an inactive call.

Molecular target: T1, VCPIP1 (UniProt Q96JH7)
T1 sequence (whole entry): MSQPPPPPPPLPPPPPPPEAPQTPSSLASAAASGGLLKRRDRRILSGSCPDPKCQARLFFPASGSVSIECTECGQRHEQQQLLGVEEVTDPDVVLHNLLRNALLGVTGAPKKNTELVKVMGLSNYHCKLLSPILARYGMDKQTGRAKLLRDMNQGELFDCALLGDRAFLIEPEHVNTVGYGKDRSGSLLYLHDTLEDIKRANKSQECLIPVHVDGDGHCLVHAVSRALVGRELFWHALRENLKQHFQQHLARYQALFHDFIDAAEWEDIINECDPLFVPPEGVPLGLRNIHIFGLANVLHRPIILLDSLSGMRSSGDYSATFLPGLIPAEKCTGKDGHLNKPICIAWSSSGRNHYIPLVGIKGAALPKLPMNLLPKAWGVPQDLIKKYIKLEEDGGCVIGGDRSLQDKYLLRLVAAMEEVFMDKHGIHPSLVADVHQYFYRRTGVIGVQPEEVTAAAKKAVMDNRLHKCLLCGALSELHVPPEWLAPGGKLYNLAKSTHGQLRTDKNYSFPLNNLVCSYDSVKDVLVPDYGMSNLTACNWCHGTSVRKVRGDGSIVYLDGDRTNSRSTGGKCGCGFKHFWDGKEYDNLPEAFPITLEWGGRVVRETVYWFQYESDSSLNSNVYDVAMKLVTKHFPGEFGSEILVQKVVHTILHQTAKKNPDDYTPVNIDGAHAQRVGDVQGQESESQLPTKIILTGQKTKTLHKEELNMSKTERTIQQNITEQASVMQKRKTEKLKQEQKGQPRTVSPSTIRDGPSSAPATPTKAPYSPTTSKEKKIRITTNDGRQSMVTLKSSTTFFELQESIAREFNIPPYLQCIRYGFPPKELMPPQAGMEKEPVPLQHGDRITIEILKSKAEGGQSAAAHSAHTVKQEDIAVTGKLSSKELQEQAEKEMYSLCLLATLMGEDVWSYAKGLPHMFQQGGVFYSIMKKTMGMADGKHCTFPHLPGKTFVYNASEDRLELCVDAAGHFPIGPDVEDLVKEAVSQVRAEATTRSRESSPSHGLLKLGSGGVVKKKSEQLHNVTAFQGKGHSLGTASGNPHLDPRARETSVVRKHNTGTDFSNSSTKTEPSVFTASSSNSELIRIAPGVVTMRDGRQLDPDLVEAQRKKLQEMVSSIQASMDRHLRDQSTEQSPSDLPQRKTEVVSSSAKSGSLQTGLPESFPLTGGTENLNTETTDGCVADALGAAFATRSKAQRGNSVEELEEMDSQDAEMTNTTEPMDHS
Assay: log2 ratio of Biotin-Ahx-Ub-VS probe labelling (fragment/DMSO); higher = less target engagement (more negative = stronger competition), active = hit call of the paper (q ≤ 0.05, log2 ratio ≤ -1)
Conditions: compound concentration: 200 uM; treatment time: 3 h
Experimental: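 Competitive ABPP in HEK293T cell lysate. Lysates were treated with each chloroacetamide fragment at 200 µM for 3 h, then with Biotin-Ahx-Ub-VS (0.5 µM, 1 h), NeutrAvidin-enriched and analysed by diaPASEF LC-MS/MS. Protein LFQ was median-normalised; average log2 ratio is fragment/DMSO from an unpaired t-test (n=3 treated, n=44 DMSO). Hits: q ≤ 0.05, log2 ratio ≤ -1, unique peptides ≥ 2.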

Row | Structure (SMILES) | log2 ratio of Biotin-Ahx-Ub-VS probe labelling
1 | Cc1cccn2cc(CCNC(=O)CCl)nc12.Cl | -1.07 (active)
2 | O=C(CCl)N1CC2(CCOCC2)C1 | -0.356
3 | O=C(CCl)NCc1ccc(N2CCOCC2)nc1 | -2 (active)
4 | O=C(CCl)NCC(=O)N1CCCC1 | -0.323
5 | O=C(CCl)N1CCC(c2noc3cc(F)ccc23)CC1 | -2.98 (active)
6 | Cc1ccc2nnc(CNC(=O)CCl)n2c1 | -1.34 (active)
7 | NS(=O)(=O)c1ccc(Cl)c(NC(=O)CCl)c1 | -2.53 (active)
8 | Cc1cccc(C)c1NC(=O)CCl | -0.74
9 | O=C(CCl)NCCC1COCCO1 (stereo not given) | -0.791
10 | Cc1cccc(NC(=O)[C@@H]2CCCN2C(=O)CCl)n1 | -0.551
11 | O=C(CCl)N1CCC2(CCC(O)CC2)CC1 | -0.183
12 | O=C(CCl)Nc1nc(-c2cccs2)cs1 | -2.02 (active)
13 | O=C(CCl)Nc1cc2c(cc1Cl)OCCCO2 | -2.71 (active)
14 | CCN(C(=O)CCl)C1CCCCC1 | -0.114
15 | O=C(CCl)N1CCC(C(=O)N2CCCC2)CC1 | -0.191
16 | CC(c1ccccc1)N(C)C(=O)CCl (stereo not given) | -0.328
17 | O=C(CCl)N(C1CCCC1)C1CCS(=O)(=O)C1 (stereo not given) | -0.0269
18 | Cl.O=C(CCl)N[C@H]1C[C@@H](n2cccn2)C1 | -0.848
19 | O=C(CCl)N1CC=C(c2c[nH]c3ccccc23)CC1 | -2.41 (active)
20 | Cc1ccc(C)c(NC(=O)CCl)c1 | -1.52 (active)

Row | Structure (SMILES) | log2 ratio of Biotin-Ahx-Ub-VS probe labelling
21 | O=C(CCl)Nc1cccc(NC(=O)c2ccccc2)c1 | -2.42 (active)
22 | O=C(CCl)Nc1cccc(C(=O)N2CCSCC2)c1 | -2.83
23 | COCC1C=CCCN1C(=O)CCl (stereo not given) | -0.426
24 | CC(NC(=O)CCl)c1noc(Cc2ccccc2)n1 (stereo not given) | -1.42 (active)
25 | Cc1nc(CNC(=O)CCl)c2ccccn12.Cl | -0.406
26 | CNC(=O)Cn1cc(NC(=O)CCl)cn1 | -0.495
27 | Cl.Cn1nc2c(c1CNC(=O)CCl)CCCC2 | -1.63 (active)
28 | Cc1cc(Cl)ccc1NC(=O)CCl | -0.193
29 | O=C(CCl)N1CCC(S(=O)(=O)c2ccc(F)cc2)CC1 | -0.527
30 | CN1C(=O)c2ccc(NC(=O)CCl)cc2C1=O | -2.49 (active)
31 | Cc1nc(CC2CCN(C(=O)CCl)CC2)no1 | -0.733
32 | Cl.Cn1cnc2cc(CNC(=O)CCl)ccc21 | -1.11 (active)
33 | O=C(CCl)NCc1ccc2c(c1)OCO2 | -2 (active)
34 | Cc1n[nH]c(=O)c2c(NC(=O)CCl)oc(C)c12 | -0.15
35 | O=C(CCl)NCCc1ccc2c(c1)OCCO2 | -2.55 (active)
36 | O=C(CCl)N1CCC(c2ccn[nH]2)C1 (stereo not given) | -0.333
37 | O=C(CCl)N1CCC(=C(F)CO)C1 | -0.129
38 | O=C(CCl)NCCc1cccc2ccccc12 | -1.04 (active)
39 | N#Cc1ccccc1N1CCN(C(=O)CCl)CC1 | -1.53 (active)
40 | O=C(CCl)N[C@H]1CC[C@@H](CO)CC1 | -1.4 (active)
